Assay outcomes as filed in PubChem BioAssay.
NPC1 prom act: qHTS Assay for NPC1 Promoter Activators; Huh7 NPC1 promoter luciferase reporter, 24 h; Potency, µM (top dose mostly 9.22 µM), hits mostly activators; 2.4% of 320,000 active; further: nearly all actives have a fitted effect of over 60% in size
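Stable NPC1-promoter luciferase Huh7 line; cpd (DMSO) 24 h, 37 °C, 5% CO2; Amplite luciferase reagent 10 min RT; luminescence readout. qHTS format.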
ELG1 repair inh: qHTS screen for small molecules that inhibit ELG1-dependent DNA repair in human embryonic kidney (HEK293T) cells expressing luciferase-tagged ELG1. Potency, µM (titrated, usually from 46.1 µM), usual class: inhibitors. HEK293T ELG1-luciferase reporter, luminescence, 16 h; DNA damage induced by 5-fluorouridine. 2.3% of 330,000 active; further: nearly all actives have a fitted effect of over 55% in size
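HEK293T cells expressing luciferase-tagged ELG1 (2,000/well) received 5-Fluorouridine plus compound or DMSO for 16 hr at 37 °C. Luciferase was read by ONE-Glo luminescence after 30 min at room temperature.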
ELG1 genotox: qHTS screen for small molecules that induce genotoxicity in human embryonic kidney (HEK293T) cells expressing luciferase-tagged ELG1 | HEK293T ELG1-luciferase reporter, luminescence, 16 h | Potency, µM (series often up to 46 µM), most hits filed as activators | 1.3% of 330,000 active | AID 504466, 2011; further: nearly all actives have a fitted effect of over 60% in size
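16 hr compound incubation (37 °C, 5% CO2) of HEK293T cells carrying luciferase-tagged ELG1; luciferase then measured by ONE-Glo luminescence after 30 min at RT.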
FLuc counter: qHTS profiling assay for firefly luciferase inhibitor/activator using purifed enzyme and Km concentrations of substrates (counterscreen for miR-21 project); purified FLuc, Km substrates, luminescence inhibition; Potency, µM (series often up to 57.5 µM), usual class: inhibitors; 6.9% of 360,000 active; AID 588342, 2011; further: nearly all actives have a fitted effect of over 55% in size
Target sequence (P08659 whole entry, looked up): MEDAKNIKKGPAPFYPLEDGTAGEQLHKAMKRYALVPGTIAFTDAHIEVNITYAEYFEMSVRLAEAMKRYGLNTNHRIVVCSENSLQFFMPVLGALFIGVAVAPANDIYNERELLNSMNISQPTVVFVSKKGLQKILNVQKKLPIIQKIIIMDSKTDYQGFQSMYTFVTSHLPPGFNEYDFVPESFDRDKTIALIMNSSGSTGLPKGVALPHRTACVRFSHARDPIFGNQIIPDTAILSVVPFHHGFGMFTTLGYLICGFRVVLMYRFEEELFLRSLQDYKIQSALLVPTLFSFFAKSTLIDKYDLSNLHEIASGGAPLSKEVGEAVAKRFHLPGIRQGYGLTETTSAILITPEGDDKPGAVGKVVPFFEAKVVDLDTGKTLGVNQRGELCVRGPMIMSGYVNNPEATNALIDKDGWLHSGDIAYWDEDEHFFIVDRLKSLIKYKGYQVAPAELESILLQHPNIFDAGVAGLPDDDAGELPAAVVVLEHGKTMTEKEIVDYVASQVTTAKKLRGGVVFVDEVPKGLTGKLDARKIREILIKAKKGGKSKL
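Purified P. pyralis luciferase (10nM final) with 10uM D-luciferin and 10uM ATP (Km levels) in 50mM Tris acetate pH 7.5, 10mM Mg acetate, 0.01% Tween-20, 0.05% BSA; qHTS 6-point titration, ~60 µM downward; luminescence read.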
Rab9 prom act: qHTS Assay for Rab9 Promoter Activators. Potency, µM (doses to about 9.22 µM), usual class: activators. 2.8% of 320,000 active. Huh7 Rab9 promoter-luciferase reporter, luminescence, 24 h; further: nearly all actives have a fitted effect of over 60% in size
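Measured in stably transfected Huh7 cells bearing a Rab9 promoter–luciferase construct: 24 h compound treatment at 37 °C, followed by luminescence detection.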
SMN2 splice enh: qHTS Assay for Enhancers of SMN2 Splice Variant Expression; HEK293 SMN2-luciferase splicing reporter, luminescence, 30-36 h; Potency, µM (series often up to 46.1 µM), actives largely listed as activators; 2.8% of 210,000 active; further: nearly all actives have a fitted effect of over 55% in size
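qHTS luciferase splicing reporter: luminescence rises when SMN2 exon 7 is included in transfected HEK293 cells. Compound exposure lasted 30-36 h at 37C, with 4.5 mM final sodium butyrate as control, followed by a ONE-Glo read.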
Large screens that a line does not name were inactive. Only some compounds are listed: those with a hit (about 9.4% of all), similar ones and a draw of the others. The call rests on the fitted dose curve; in most records, active means well fitted curve in the direction sought with a large enough effect; inconclusive means small, poorly fitted or top-dose-only effect, or another doubt; inactive means no such curve, though single readings can be large; an effect the other way counts as inactive or inconclusive.

CC(=O)c1ccc(NC(=O)c2nn(C)c3c2COc2ccccc2-3)cc1	none (no result: NPC1 prom act, ELG1 repair inh, ELG1 genotox, Rab9 prom act, SMN2 splice enh)
c1cnc2ccc(-c3ccc4ncccc4c3)cc2c1	NPC1 prom act 1µM, ELG1 repair inh inconclusive, ELG1 genotox inconclusive, FLuc counter 0.6µM, Rab9 prom act 0.45µM (no result: SMN2 splice enh)
CCOC(=O)c1c(C)oc2nc(C)nc(N(C)Cc3ccccc3)c12	none (no result: NPC1 prom act, ELG1 repair inh, ELG1 genotox, Rab9 prom act, SMN2 splice enh)
Cc1cc(-c2nc(-c3ccc(C(C)(C)C)cc3)no2)no1	NPC1 prom act 1µM, ELG1 repair inh inconclusive, ELG1 genotox inconclusive, FLuc counter 3.01µM, Rab9 prom act 0.562µM (no result: SMN2 splice enh)
Cc1c(CCC(=O)N2CCC(C(=O)NCCCCCC(=O)O)CC2)c(=O)oc2cc3oc4c(c3cc12)CCCC4	FLuc counter 13µM (no result: SMN2 splice enh)
CC(C)Oc1ccccc1NC(=O)CSc1nc2ccccc2c(=O)n1C	ELG1 repair inh inconclusive (no result: SMN2 splice enh)
Cc1ccc(O)c(C(=O)c2cnc3c(c2)COc2ccccc2-3)c1	ELG1 repair inh 16µM
Cc1nc(-c2ccc(NC(=O)/C=C\C(=O)O)cc2)cs1	ELG1 repair inh inconclusive, FLuc counter 9.5µM
CCOc1ccc(CNC(=O)c2cc3c(=O)n(Cc4cccs4)ccc3nc2C)cc1	none (no result: NPC1 prom act, ELG1 repair inh, ELG1 genotox, Rab9 prom act, SMN2 splice enh)
C=CCN1c2ccccc2[C@]23C[C@@H](C(=O)OC)N(C(=O)COCc4ccccc4)C2=NC(C(=O)OC)=C(C(=O)OC)[C@H]13	none (no result: NPC1 prom act, ELG1 repair inh, ELG1 genotox, FLuc counter, Rab9 prom act)
C/C(=N\OCc1cccc(C(=O)O)c1)c1ccc(Cl)cc1	NPC1 prom act inconclusive, ELG1 repair inh inconclusive, ELG1 genotox inconclusive, FLuc counter 0.095µM, Rab9 prom act 0.089µM (no result: SMN2 splice enh)
CC(C)Cn1c(SCC(=O)Nc2cccc(S(N)(=O)=O)c2)nc2ccccc2c1=O	ELG1 repair inh 16µM
CN(C(=O)Nc1cnc2ccccc2c1)c1ccccc1	NPC1 prom act inconclusive, ELG1 repair inh inconclusive, ELG1 genotox inconclusive, FLuc counter inconclusive, Rab9 prom act 2.8µM, SMN2 splice enh inconclusive
Cc1oc2cc3oc(=O)c(CCC(=O)NCCC(=O)O)c(C)c3cc2c1C	FLuc counter 12µM (no result: SMN2 splice enh)
COc1ccc(-c2nnn3c2nc(NCCc2ccc(OC)c(OC)c2)c2ccccc23)cc1	none (no result: NPC1 prom act, ELG1 repair inh, ELG1 genotox, Rab9 prom act)
CCOC(=O)c1sc(=NC(=O)c2ccccc2)n(C)c1C	ELG1 repair inh inconclusive, ELG1 genotox inconclusive, FLuc counter 2.13µM, SMN2 splice enh 8.91µM
CC1=C/C(=C(/c2cc(C)c(O)c(Br)c2)c2ccccc2S(=O)(=O)O)C=C(Br)C1=O	ELG1 repair inh inconclusive, FLuc counter 15.1µM (no result: SMN2 splice enh)
COC(=O)c1ccccc1NC(=O)c1cc(C)nc2c1c(C)nn2-c1ccc(C)cc1	none (no result: NPC1 prom act, ELG1 repair inh, ELG1 genotox, Rab9 prom act, SMN2 splice enh)
Cc1nn(-c2ccc(F)cc2)c(Cl)c1/C=N/NC(=O)c1ccc(O)cc1	FLuc counter 19µM
N#Cc1c(-n2ncnc2-c2ccccc2Cl)sc2c1CCCCC2	FLuc counter 1.9µM (no result: NPC1 prom act, ELG1 repair inh, ELG1 genotox, Rab9 prom act)
COc1ccc(NC(=O)c2c(NCc3ccc(N(C)C)cc3)sc3c2CCC3)cc1	FLuc counter 11µM (no result: NPC1 prom act, ELG1 repair inh, ELG1 genotox, Rab9 prom act, SMN2 splice enh)
CN(C)c1cccc(C(=O)NC2CCCCCC2)c1	NPC1 prom act inconclusive, ELG1 repair inh inconclusive, ELG1 genotox 18µM, FLuc counter 13µM, Rab9 prom act 3.2µM, SMN2 splice enh 13µM
Cc1cc(Nc2ccc(C)c(Cl)c2)n2nc(Cc3ccccc3)nc2n1	none (no result: NPC1 prom act, ELG1 repair inh, ELG1 genotox, Rab9 prom act)
O=[N+]([O-])c1ccc(-c2nc(Nc3cccc(O)c3)c3ccccc3n2)cc1	ELG1 repair inh inconclusive (no result: SMN2 splice enh)
CCOc1ccc(CNC(=O)c2cnc3sc(N4CCCCCC4)nn3c2=O)cc1OC	none (no result: NPC1 prom act, ELG1 repair inh, ELG1 genotox, Rab9 prom act, SMN2 splice enh)
CCCNC(=O)c1c(NC(=O)c2ccccc2F)sc2c1CCCCC2	none (no result: NPC1 prom act, ELG1 repair inh, ELG1 genotox, Rab9 prom act)
Cc1oc2cc3oc(=O)c(CCC(=O)NCCCC(=O)O)c(C)c3cc2c1C	FLuc counter inconclusive (no result: SMN2 splice enh)
COc1ccc(C(=O)NNC(=O)C(=O)Nc2cccc3ccccc23)cc1	none (no result: SMN2 splice enh)
CCN1CCN(Cc2ccc(NC(=O)Nc3cccs3)cc2)CC1	NPC1 prom act 1µM, ELG1 repair inh inconclusive, ELG1 genotox inconclusive, FLuc counter 4.78µM, Rab9 prom act 3.98µM, SMN2 splice enh inconclusive
CNc1nnc(-c2cc3ccccc3oc2=O)s1	NPC1 prom act 1.4µM, ELG1 repair inh inconclusive, ELG1 genotox 18µM, FLuc counter 4.8µM, Rab9 prom act 1.4µM, SMN2 splice enh 13µM
COc1ccc(-c2nc3scc(CCNS(=O)(=O)c4c(C)cc(C)cc4C)n3n2)cc1OC	none (no result: NPC1 prom act, ELG1 repair inh, ELG1 genotox, Rab9 prom act, SMN2 splice enh)
CCOc1ccc(-c2ccc(NS(=O)(=O)c3ccc(C)cc3)cc2)nn1	none (no result: NPC1 prom act, ELG1 repair inh, ELG1 genotox, Rab9 prom act, SMN2 splice enh)
CCN(CC)CCCN(C(=O)c1ccco1)c1nc(-c2ccc(C)cc2)cs1	none (no result: SMN2 splice enh)
COc1ccc(-c2cn3nc(SCC(=O)Nc4cccc(C)c4C)ccc3n2)cc1	FLuc counter 2.1µM (no result: NPC1 prom act, ELG1 repair inh, ELG1 genotox, Rab9 prom act, SMN2 splice enh)
Cc1cccc2c3nc4ccccc4nc3n(C)c12	NPC1 prom act 1.4µM, FLuc counter 2.4µM, Rab9 prom act 4.5µM (no result: SMN2 splice enh)
COc1ccc(Nc2nc(-c3ccc(OC)cc3)c(CCC(=O)O)s2)cc1	ELG1 repair inh inconclusive, FLuc counter inconclusive (no result: SMN2 splice enh)
O=C(Nc1cccnc1)c1ccc(Cl)c(S(=O)(=O)N2CCCCC2)c1	ELG1 repair inh inconclusive (no result: SMN2 splice enh)
CN(c1ccccc1)S(=O)(=O)c1ccc(NC(=O)c2ccc(-c3ccccc3)cc2)cc1	ELG1 repair inh inconclusive (no result: SMN2 splice enh)
